Assay results reported in PubChem BioAssay AID1159580 (chemical genetic matrix, 2015).
“And” between values parts separate entries of the source, which are not always exact repeats. Identical values can stand only once. Screen size: about 5,500 compounds; about 2,000 (36%) were called active. About 18% were inconclusive and are not listed. Cut-off read from the data, not from the text of the source: active = normalized growth mostly below about 0.91 (no sharp cut-off); inconclusive = no clear call, values can overlap the other calls; inactive = mostly above about 0.92. Some of the results follow.

Assay: chemical genetic growth profiling, strain panel (AID 1159580);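 note: tested at 20 µM; growth read once vehicle control cultures reached saturation at 30 °C; 1 = growth at the plate median or of vehicle wells; lower values mean less growth of the strain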
Settings: growth OD

Measured: normalized growth

COCCOC(=O)C1=C(C)NC(C)=C(C(=O)OC(C)C)C1c1cccc([N+](=O)[O-])c1 (stereo unspecified)
inactive: S. cerevisiae deletion strains, locus YJR075W, strain HOC1, active compounds read low 1.01 | S. cerevisiae deletion strains, locus YKL009W, strain mrt4, active compounds read low 0.967 | S. cerevisiae deletion strains, locus YKL068W, active compounds read low 1 | S. cerevisiae deletion strains, locus YKL085W, strain MDH1 (second series), active compounds read low 0.986 | S. cerevisiae deletion strains, locus YKL085W, strain MDH1, active compounds read low 0.986 | S. cerevisiae deletion strains, locus YKL160W, strain elf1, active compounds read low 1.02 | S. cerevisiae deletion strains, locus YKL190W, strain CNB1, active compounds read low 0.997 | S. cerevisiae deletion strains, locus YKR001C, strain vps1, active compounds read low 1.01 | S. cerevisiae deletion strains, locus YKR026C, strain gcn3, active compounds read low 1.01 | S. cerevisiae deletion strains, locus YKR091W, strain srl3, active compounds read low 0.995 | S. cerevisiae deletion strains, locus YLL001W, strain dnm1, active compounds read low 1.01 | S. cerevisiae deletion strains, locus YLL026W, active compounds read low 1 | S. cerevisiae deletion strains, locus YLL041C, strain sdh2, active compounds read low 1.01 | S. cerevisiae deletion strains, locus YLR027C, strain aat2, active compounds read low 1 | S. cerevisiae deletion strains, locus YLR039C, strain RIC1, active compounds read low 1.02 | S. cerevisiae deletion strains, locus YLR058C, strain SHM2, active compounds read low 1 | S. cerevisiae deletion strains, locus YLR102C, strain apc9, active compounds read low 1.02 | S. cerevisiae deletion strains, locus YLR113W, strain HOG1, active compounds read low 0.954 | S. cerevisiae deletion strains, locus YLR221C, strain rsa3, active compounds read low 1 | S. cerevisiae deletion strains, locus YLR258W, strain gsy2, active compounds read low 1.01 | S. cerevisiae deletion strains, locus YLR262C, strain YPT6 (second series), active compounds read low 0.988 | S. cerevisiae deletion strains, locus YLR262C, strain YPT6, active compounds read low 1.05 | S. cerevisiae deletion strains, locus YLR268W, strain sec22, active compounds read low 0.993 | S. cerevisiae deletion strains, locus YLR320W, strain mms22, active compounds read low 0.984 | S. cerevisiae deletion strains, locus YLR330W, strain CHS5, active compounds read low 1.01 | S. cerevisiae deletion strains, locus YLR342W, strain FKS1 (second series), active compounds read low 1.01 | S. cerevisiae deletion strains, locus YLR342W, strain FKS1, active compounds read low 1.02 | S. cerevisiae deletion strains, locus YLR357W, strain rsc2, active compounds read low 1.02 | S. cerevisiae deletion strains, locus YLR370C, strain arc18, active compounds read low 1 | S. cerevisiae deletion strains, locus YLR371W, strain rom2, active compounds read low 1.01 | S. cerevisiae deletion strains, locus YLR384C, strain iki3, active compounds read low 1.02 | S. cerevisiae deletion strains, locus YLR418C, strain cdc73, active compounds read low 0.974 | S. cerevisiae deletion strains, locus YML016C, strain PPZ1, active compounds read low 1 | S. cerevisiae deletion strains, locus YML032C, strain rad52, active compounds read low 1.01 | S. cerevisiae deletion strains, locus YML120C, strain ndi1, active compounds read low 1.03 | S. cerevisiae deletion strains, locus YML124C, strain tub3, active compounds read low 1.01 | S. cerevisiae deletion strains, locus YMR058W, strain fet3, active compounds read low 1.02 | S. cerevisiae deletion strains, locus YMR078C, strain ctf18, active compounds read low 1.02 | S. cerevisiae deletion strains, locus YMR125W, strain sto1, active compounds read low 1.06 | S. cerevisiae deletion strains, locus YMR129W, active compounds read low 1.01 | S. cerevisiae deletion strains, locus YMR205C, strain PFK2, active compounds read low 0.979 | S. cerevisiae deletion strains, locus YMR223W, strain ubp8, active compounds read low 1.01 | S. cerevisiae deletion strains, locus YMR231W, strain pep5, active compounds read low 1.01 | S. cerevisiae deletion strains, locus YMR263W, strain SAP30, active compounds read low 1 and 1.01 | S. cerevisiae deletion strains, locus YMR307W, strain GAS1, active compounds read low 1.02 and 1.01 | S. cerevisiae deletion strains, locus YNL067W, strain RPL9B, active compounds read low 0.997 | S. cerevisiae deletion strains, locus YNL071W, strain lat1, active compounds read low 0.998 | S. cerevisiae deletion strains, locus YNL128W, strain TEP1, active compounds read low 1.01 | S. cerevisiae deletion strains, locus YNL153C, strain GIM3, active compounds read low 1 | S. cerevisiae deletion strains, locus YNL175C, strain NOP13, active compounds read low 0.962 | S. cerevisiae deletion strains, locus YNL183C, strain NPR1, active compounds read low 0.93 | S. cerevisiae deletion strains, locus YNL197C, strain WHI3, active compounds read low 0.99 | S. cerevisiae deletion strains, locus YNL209W, strain ssb2, active compounds read low 1 | S. cerevisiae deletion strains, locus YNL224C, strain SQS1, active compounds read low 1.01 | S. cerevisiae deletion strains, locus YNL233W, strain BNI4, active compounds read low 1 | S. cerevisiae deletion strains, locus YNL248C, strain rpa49, active compounds read low 1.03 | S. cerevisiae deletion strains, locus YNL250W, strain rad50, active compounds read low 1.02 | S. cerevisiae deletion strains, locus YNL271C, strain bni1, active compounds read low 1.01 | S. cerevisiae deletion strains, locus YNL298W, strain CLA4, active compounds read low 1 | S. cerevisiae deletion strains, locus YNL307C, strain MCK1, active compounds read low 1.01 | S. cerevisiae deletion strains, locus YNL322C, strain KRE1 (second series), active compounds read low 1 | S. cerevisiae deletion strains, locus YNL322C, strain KRE1, active compounds read low 1.01 | S. cerevisiae deletion strains, locus YNR049C, strain mso1, active compounds read low 0.993 | S. cerevisiae deletion strains, locus YNR052C, strain pop2, active compounds read low 1.01 | S. cerevisiae deletion strains, locus YOL006C, strain TOP1, active compounds read low 1.01 | S. cerevisiae deletion strains, locus YOL012C, strain htz1 1.04 | S. cerevisiae deletion strains, locus YOL147C, strain pex11, active compounds read low 1.01 | S. cerevisiae deletion strains, locus YOR001W, strain rrp6, active compounds read low 1 | S. cerevisiae deletion strains, locus YOR061W, strain CKA2, active compounds read low 0.999 | S. cerevisiae deletion strains, locus YOR069W, strain VPS5, active compounds read low 1.01 | S. cerevisiae deletion strains, locus YOR070C, strain gyp1, active compounds read low 1.02 | S. cerevisiae deletion strains, locus YOR080W, strain dia2, active compounds read low 1.01 | S. cerevisiae deletion strains, locus YOR083W, strain WHI5 (second series), active compounds read low 0.986 | S. cerevisiae deletion strains, locus YOR083W, strain WHI5, active compounds read low 0.974 | S. cerevisiae deletion strains, locus YOR106W, strain vam3, active compounds read low 1 | S. cerevisiae deletion strains, locus YOR136W, strain idh2, active compounds read low 1.01 | S. cerevisiae deletion strains, locus YOR144C, strain elg1, active compounds read low 1.01 | S. cerevisiae deletion strains, locus YOR184W, strain ser1, active compounds read low 1.01 | S. cerevisiae deletion strains, locus YOR231W, strain MKK1, active compounds read low 0.935 | S. cerevisiae deletion strains, locus YOR265W, strain rbl2, active compounds read low 0.999 | S. cerevisiae deletion strains, locus YOR270C, strain vph1, active compounds read low 0.92 | S. cerevisiae deletion strains, locus YOR290C, strain snf2, active compounds read low 1.03 | S. cerevisiae deletion strains, locus YOR316C, strain cot1, active compounds read low 1.01 | S. cerevisiae deletion strains, locus YPL051W, strain arl3, active compounds read low 1.01 | S. cerevisiae deletion strains, locus YPL055C, strain LGE1, active compounds read low 1 and 1.02 | S. cerevisiae deletion strains, locus YPL078C, strain atp4, active compounds read low 1.03 | S. cerevisiae deletion strains, locus YPL106C, strain sse1, active compounds read low 1.08 | S. cerevisiae deletion strains, locus YPL240C, strain hsp82, active compounds read low 1.02 | S. cerevisiae deletion strains, locus YPL241C, strain CIN2, active compounds read low 0.985 | S. cerevisiae deletion strains, locus YPL256C, strain CLN2, active compounds read low 0.955 | S. cerevisiae deletion strains, locus YPR119W, strain clb2, active compounds read low 1.01 | S. cerevisiae deletion strains, locus YPR141C, strain kar3, active compounds read low 1.02 | S. cerevisiae deletion strains, locus YPR163C, strain tif3, active compounds read low 1.01 | S. cerevisiae deletion strains, locus YPR167C, strain met16, active compounds read low 1.01 | S. cerevisiae deletion strains, strain wtn01, active compounds read low 1 | S. cerevisiae strains, strain wild type, active compounds read low 1
